From PubChem BioAssay
The list is not random: actives were taken first. Their share in the collection is about 1.8%.
pAkt inh = blocks phosphorylation of Akt; 360,000 compounds, 0.32% hits; activity change, % for hits at 50 µM; AID 651550; Neuro2A IGF-stimulated pAkt S473 HTRF, 20 min; stronger effect = lower value; in the data active = activity change below about -80%; inconclusive = mostly about -51% to -80%
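Neuro2A cells (4,500/well, DMEM with 0.5% FBS) were treated with compound at a single 50 µM final concentration, stimulated with 6 nM IGF for 20 min at 37 °C, and lysed. Phospho-Akt Ser473 was read by HTRF as 665/615 ratio ×10^4.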
PI4K2A inh = PI4K2A (human) kinase inhibition; Q9BTU6; purified PI4K2A, ADP-Glo luminescence, 1 h; stronger effect = lower value; activity change, negative = inhibition, % at 76.9 µM; 420,000 compounds, 0.13% hits; AID 1346378; in the data active = activity change below about -50%; inconclusive = mostly about -30% to -49%
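In this quantitative HTS, ADP production by PI4K2A was quantified luminescently after 1 h at ambient temperature; 100 microM adenosine served as plate-quality control.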
CtBP-E1A blk = inhibitors of CtBP/E1A interaction. activity change, % (concentration not given with the values). AlphaScreen GST-E1A/His-CtBP binding, 1536-well; stronger effect = lower value. 340,000 compounds, 0.49% hits
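Homogeneous bead-based format: GST-tagged E1A captured on glutathione donor beads, His-tagged CtBP on nickel acceptor beads; compounds precede bead addition by 2 h at 37 °C.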
PI5P4K alpha inh = inhibitors of human PI5P4K alpha; P48426; PI5P4Kalpha enzyme, ADP-Glo luminescence, 60 min; stronger effect = lower value; max response, %; 330,000 compounds, 1.2% hits; active = max response of -50% or lower; inconclusive = between -30% and -50%; inactive = -30% or higher; also: value at the top dose of about 77 µM
Target sequence (P48426 whole entry, looked up): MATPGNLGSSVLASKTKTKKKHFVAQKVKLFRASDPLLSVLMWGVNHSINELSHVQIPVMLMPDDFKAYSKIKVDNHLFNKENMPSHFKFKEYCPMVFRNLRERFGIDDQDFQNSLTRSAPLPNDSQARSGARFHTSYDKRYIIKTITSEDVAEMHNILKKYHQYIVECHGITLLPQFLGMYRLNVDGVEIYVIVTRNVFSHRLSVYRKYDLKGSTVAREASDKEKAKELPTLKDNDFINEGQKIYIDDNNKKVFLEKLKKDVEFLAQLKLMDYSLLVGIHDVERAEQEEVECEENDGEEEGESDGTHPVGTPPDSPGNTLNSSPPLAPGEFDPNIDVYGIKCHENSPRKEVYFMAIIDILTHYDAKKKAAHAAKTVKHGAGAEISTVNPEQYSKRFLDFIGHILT
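ADP-Glo luminescence end-point read after a 60 min room-temperature kinase reaction of PI5P4Kalpha plus substrate, initiated with ATP at 5 microM final. Buffer: 0.038 M HEPES pH 7.4, EGTA, 0.1% CHAPS, 5% DMSO.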
Six1-Eya2 inh = inhibitors of human Six1/Eya2 interaction; Q15475+O00167; AlphaScreen GST-Six1/His-Eya2 binding, biochemical; stronger effect = lower value; activity change, % (concentration not given with the values); 360,000 compounds, 0.56% hits; AID 651725
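Homogeneous AlphaScreen proximity assay pairing GST-Six1 with His-tagged Eya2 (added as 5X mix: 250 nM and 500 nM) in 50 mM Tris pH 8.0, 300 mM NaCl, 1 mM TCEP. Glutathione donor and nickel acceptor beads; 1 h, 37 °C, dark.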
Each line names hits and unclear results; the compound was inactive in the other large screens. Rule as the data show it, unless noted: active = activity change below about -65%; inconclusive = mostly about -30% to -63%; inactive = weaker than that.

COc1cccc(C(=O)NCCS(=O)(=O)N2CCCCC2)c1	none
O=C(O)CSc1cccc2cccnc12	CtBP-E1A blk inconclusive, Six1-Eya2 inh inconclusive
O=C(CSCc1ccc(Cl)cc1Cl)Nc1ccccc1C(=O)Nc1ccc(C(=O)O)cc1	none
O=C(NCC12CC3CC(CC(C3)C1)C2)c1nc2ncccn2n1	pAkt inh -119%
O=c1c2ccccc2nc2ccc(NCc3ccco3)nn12	CtBP-E1A blk -81.0, Six1-Eya2 inh -68.5
C=CCN(CC=C)C(=O)Cn1cnc([N+](=O)[O-])n1	none
CCNS(=O)(=O)c1ccc(OC)c(C)c1	none (no result: PI5P4K alpha inh)
CC1=Nc2ccc(C)cc2/C1=C/c1c(N)n2oc(C)cc2nc1=O	none
COc1cc(/C=C/C(=O)O)cc(S(=O)(=O)Nc2ccc3c(c2)OCO3)c1OC	PI5P4K alpha inh -53
O=[N+]([O-])c1cc(CN2CCCC2)c2cccnc2c1O	PI5P4K alpha inh inconclusive, Six1-Eya2 inh -79
COc1cc(CN2CCCCCC2)cc([N+](=O)[O-])c1O	none (no result: CtBP-E1A blk)
CCC1CCCCN1S(=O)(=O)c1ccc(NC(=O)CSc2ncccc2C(=O)O)cc1 (configuration not stated)	Six1-Eya2 inh -83.5 (no result: PI5P4K alpha inh)
Cc1cccc(C(=O)NC(=S)NNC(=O)c2ccccc2Cl)c1	none
CCOC(=O)C1(Cc2ccccc2C)CCCN(S(=O)(=O)c2cccnc2)C1 (configuration not stated)	none
Cc1cccc(C)c1-n1cccc1/C=C1/C(=N)N2C(=NC1=O)SN=C2S(C)(=O)=O	none
CSc1nnc(C)c(/C=C/Nc2ccc(Cl)cc2)n1	CtBP-E1A blk inconclusive, Six1-Eya2 inh -71
COc1cc(OC)cc(-n2c(=O)c3sccc3n(Cc3c(C)cc(C)cc3C)c2=O)c1	none (no result: pAkt inh, CtBP-E1A blk, PI5P4K alpha inh, Six1-Eya2 inh)
Cc1ccn2c(Nc3ccccc3C)c(-c3ccccn3)nc2c1	CtBP-E1A blk -93, Six1-Eya2 inh -82
O=C(Nc1ccccc1)c1ccc2nc(-c3ccco3)c(-c3ccco3)nc2c1	PI4K2A inh -51, CtBP-E1A blk inconclusive, Six1-Eya2 inh inconclusive (no result: PI5P4K alpha inh)
Cc1ncc(N=Nc2ccc(F)cc2)c(-c2ccc(Cl)cc2)n1	pAkt inh -118%
COCc1cc(C)nc(SCC(=O)NCC2CCCO2)c1C#N (configuration not stated)	none
c1nc(SSc2ncnc3nc[nH]c23)c2[nH]cnc2n1	PI5P4K alpha inh -80
O=C1c2ccccc2C(=O)c2c(Nc3ccc(CCO)cc3)ccc(O)c21	Six1-Eya2 inh -83.4 (no result: CtBP-E1A blk)
CCn1c(CC(=O)Nc2ccc(C)cc2)nnc1SCC(=O)NCCc1ccccc1	none (no result: PI5P4K alpha inh)
COc1cc2[nH]c(=S)nc(Nc3ccc(NC(C)=O)cc3)c2cc1OC	CtBP-E1A blk -89.6, Six1-Eya2 inh -87.9
CC1=NN(c2ccccc2)C(=O)C1N=Nc1ccccc1 (configuration not stated)	none
O=C(Nc1ccc(Cl)c(Cl)c1)C1CC1	none (no result: pAkt inh, CtBP-E1A blk, PI5P4K alpha inh, Six1-Eya2 inh)
[O-][n+]1c2ccccc2[n+]([O-])c2cc(O)ccc21	PI5P4K alpha inh -54, Six1-Eya2 inh inconclusive
Cc1c(NC(=O)c2cc(-c3cccs3)on2)c(=O)n(-c2ccccc2)n1C	pAkt inh -83% (no result: PI5P4K alpha inh)
CC1=NN(c2nc(-c3ccc(C)cc3)cs2)C(=O)C1N=Nc1cccc(O)c1 (configuration not stated)	PI5P4K alpha inh -70.9
O=C(O)CSC(=S)N1CCCC1	none
Cc1cc(NS(=O)(=O)c2ccc(C(C)C)cc2)no1	none
CC(C)(C)NC(=O)c1cccc(NC(=O)c2ccc(NC(=O)c3ccco3)cc2)c1	Six1-Eya2 inh -79 (no result: PI5P4K alpha inh)
Cc1ccc(N(CC(=O)NC(C)C)C(=O)CCC(=O)Nc2nccs2)cc1	none
Cc1ccc(C(=O)Oc2ccc(/C=C3\C(=N)N4N=C(N5CCOCC5)SC4=NC3=O)cc2)cc1	CtBP-E1A blk inconclusive, PI5P4K alpha inh inconclusive, Six1-Eya2 inh -88
O=C1NC(=S)S/C1=C/c1ccc(Oc2cnccn2)cc1	PI5P4K alpha inh -78
CSc1ccc(/C=C/C(=O)Nc2ccccc2)cc1	PI4K2A inh -52
COc1cc(NC(=O)CSc2nc(C)cc(=O)[nH]2)cc(OC)c1	none (no result: pAkt inh, CtBP-E1A blk, PI5P4K alpha inh, Six1-Eya2 inh)
Cc1cc(C(=O)Cn2ncc(Cl)c(Cl)c2=O)c(C)n1CC(F)(F)F	PI5P4K alpha inh -55.6
COc1ccc(/C=N/Nc2nnc(Cc3ccccc3)c(=O)[nH]2)cc1OC	CtBP-E1A blk inconclusive, Six1-Eya2 inh -65.9
CCN1CCN(c2ccc(S(=O)(=O)N3CCOCC3)cc2NC(=O)CC(C)C)CC1	none
CCc1cccc(OCC(=O)Nc2ccc(C(=O)O)cc2NC(=O)COc2cccc(CC)c2)c1	none
O=Cc1cccc(Oc2ncccn2)c1	none
Cc1cc(C(=O)N/N=C/c2cc(N=Nc3ccccc3)ccc2O)n[nH]1	Six1-Eya2 inh -90
